Results on 15 compounds are retold here after PubChem BioAssay.

Values without a mark were called inactive. Active and inactive are the calls of the source.

A short description of this assay: plasmodial surface anion channel blockers, osmotic lysis – cell-based, P. falciparum Indochina, OD700, 1 h, primary screen (AID 1154). To be noted: P. falciparum Indochina infected RBC osmotic lysis, higher = more signal, called active from +8 up or from −8 down.
On to `CCN1C(=O)[C@H]2[C@H]3[C@H](O)[C@H](O)CC(=NOCC[C@@H]4C=C[C@H](OC(C)=O)[C@@H](COC(C)=O)O4)[C@@H]3CC[C@H]2C1=O`, for which the z-score is 0.422. With `COc1ccc(O[C@H]2C=C[C@@H](c3ccccc3)O[C@@H]2COC(=O)CCC(C)=NOC[C@@H](O)COCc2ccco2)cc1` the figure was 6.71; with `CC(C)[C@@H](OCc1ccccc1)[C@H](C)C=NOC[C@@H](O)[C@H]1O[C@@H]2OC(C)(C)O[C@@H]2[C@H]1O`, 0.0248; with `O=C1C2=CC[C@H]3C(=O)N(Cc4ccccc4)C(=O)[C@H]3[C@H]2[C@H](O)[C@@H]2O[C@H]12`, 0.472. Regarding `COC(=O)[C@H](C)NC(=O)CCC1CC(OC(=O)NCc2ccc3c(c2)OCO3)CC2(CCCC(COC(=O)NCc3ccccc3)O2)O1` (stereo not given in full), the z-score is 1.08. With `CC(C)CON=C1C[C@@H](O)[C@@H](O)[C@@H]2[C@@H]3C(=O)N(Cc4ccccc4)C(=O)[C@@H]3CC[C@H]12` the figure was 1.12; with `O=C1[C@H]2[C@H]3[C@H](O)[C@H](O)CC(=NO[C@@H]4O[C@H](CO)[C@@H](O)[C@H](O)[C@H]4O)[C@H]3CC[C@H]2C(=O)N1c1ccc(F)cc1F`, 2.95. With `CC(=O)OC[C@H]1O[C@@H](ON=C2[C@H]3CCn4c(=O)n(-c5ccccc5)c(=O)n4[C@H]3[C@H](O)[C@@H]3O[C@H]23)[C@H](OC(C)=O)[C@@H](OC(C)=O)[C@@H]1OC(C)=O` the figure was 0.597. To `C#CCCCON=C1C[C@@H](O)[C@@H](O)[C@@H]2[C@@H]3C(=O)N([C@@H](C)c4ccccc4)C(=O)[C@@H]3CC[C@@H]12` belongs 0.433. Consider `O=C1[C@H]2[C@H]3[C@H](O)[C@H](O)CC(=NOC[C@@H](O)COCc4ccco4)[C@@H]3CC[C@H]2C(=O)N1C1CCCCC1`, for which the z-score is 7.07. Consider `C[C@]12CCC3c4ccc(OCC5CO5)cc4CCC3C1CC[C@@H]2O` (stereo not given in full), for which the z-score was 24.3 (active). With `CCOC(=O)CCN1C(=O)[C@H]2[C@H]3[C@H](O)[C@H](O)CC(=NO[C@@H]4O[C@H](CO)[C@@H](O)[C@H](O)[C@H]4O)[C@H]3CC[C@H]2C1=O` the figure was -0.266; with `C=CCOCC1CN2[C@@H](CC[C@@H](C)[C@@H]2c2ccc(Br)cc2)C(=O)O1` (stereo not given in full), 0.517; with `CO[C@H]1COC(=O)[C@H](C)COC(=O)[C@@H](OCc2ccccc2)C=C[C@@H]1C`, 0.345. With `CC(C)=NOC(C)CN1CCCc2nc(C)c(C)cc21` (stereo not given) the figure was 0.421.
